A number with no mark means an inactive call. Calls of active or inactive are those of the source. Calls come from the whole dose curve; as a rule, active = well fitted curve in the direction sought with a large enough effect in the repeat runs; inconclusive = weak or mixed curves; inactive = flat fitted curve, though single readings scatter.
Assay: qHTS assay to test for compound auto fluorescence at 535 nm (green) in HepG2 cells (AID 720675)
Settings: green autofluorescence 485/535 nm, 1 h; series mostly up to 91.3 µM
% is set by controls: 0 for no effect and ±100 for the full control effect.

Structure (SMILES) | outcome
Oc1ccc(Cc2ccc(O)cc2)cc1 | inactive
C=C1CC[C@@]2(O)[C@H]3Cc4ccc(O)c5c4[C@@]2(CCN3CC2CC2)[C@H]1O5 | inactive
CCC(C(N)=O)N1CCCC1=O (centres undefined) | inactive
CN(C)CCc1c[nH]c2cccc(OP(=O)(O)O)c12 | inactive
CCC1(c2ccccc2)C(=O)N(COC)C(=O)N(COC)C1=O | inactive
CCCCCCCCSC(=O)Oc1cc(Cl)nnc1-c1ccccc1 | inactive
CCOP(=S)(OCC)Oc1ccc(Cl)cc1Cl | inactive
O=[N+]([O-])CCO | inactive
BrCc1ccc(Br)cc1 | inactive
C[C@H](N)C(=O)c1ccccc1 | inactive
CCc1cc(OC)c(C[C@H](C)N)cc1OC | inactive
COC(=O)c1ccc(CBr)cc1 | inactive
CCN[C@@H](C)Cc1cccc(C(F)(F)F)c1 | inactive

Assay: qHTS assay to test for compound auto fluorescence at 460 nm (blue) in HEK293 cells (AID 720678)
Settings: blue autofluorescence 405/460 nm; series mostly up to 91.3 µM
How it was run: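 Measured: blue fluorescence (Ex 405/Em 460 nm) of compound-treated HEK293 cells, incubated overnight at 37C with 5% CO2 and scaled to triamterene equivalents.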

Structure (SMILES) | outcome | fluorescence, % of triamterene
C=CCc1cc(OC)c2c(c1)OCO2 | inactive | –
CC(C)(C1CCC(O)CC1)C1CCC(O)CC1 (centres undefined) | inactive | –
COc1cccc(C=O)c1 | inactive | –
C=CC1(C)OC(=O)N(c2cc(Cl)cc(Cl)c2)C1=O (centres undefined) | inactive | –
COC(=O)[C@@H](N)CCCN/C(N)=N/[N+](=O)[O-] | inactive | –
CC(C)(O)C(Cl)(Cl)Cl | inactive | –
CCCC(C)(COC(N)=O)COC(N)=O | inactive | –
Cc1cc(OC(=O)N(C)C)nn1C(=O)N(C)C | inactive | –
CS(=O)(=O)Cl | inactive | –
NCC1(CC(=O)O)CCCCC1 | – | 0.0823% [at 18.6 µM]
COc1ccccc1OC | inactive | –
[P]#[In] | inactive | –
O=C(Cl)/C=C/C(=O)Cl | inactive | –
O=c1[nH]oc2c1CCNC2 | inactive | –
O=C(Cl)C(Cl)(Cl)Cl | inactive | –
N#CN=C1SCCN1Cc1ccc(Cl)nc1 | inactive | –

Structure (SMILES) | outcome | fluorescence, % of triamterene
CN(CCO)CCO | inactive | –
COC(=O)c1ccccc1CS(=O)(=O)NC(=O)Nc1nc(OC)cc(OC)n1 | inactive | –
CCOC1Oc2ccc(OS(C)(=O)=O)cc2C1(C)C (centres undefined) | inactive | –
C[N+]1(C)CCCCC1 | inactive | –
Cc1ccc(-c2nc3ccc(C)cn3c2CC(=O)N(C)C)cc1 | inactive | –
COc1cc(CCN)cc(OC)c1OC | inactive | –
O=P(O)(O)c1ccccc1 | inactive | –
Oc1ccc(Cc2ccc(O)cc2)cc1 | inactive | –
CCC1(c2ccccc2)C(=O)N(COC)C(=O)N(COC)C1=O | inactive | –
CCOP(=S)(OCC)Oc1ccc(Cl)cc1Cl | inactive | –
O=[N+]([O-])CCO | inactive | –
C[C@H](N)C(=O)c1ccccc1 | inactive | –
CCc1cc(OC)c(C[C@H](C)N)cc1OC | inactive | –
COC(=O)c1ccc(CBr)cc1 | inactive | –
CCN[C@@H](C)Cc1cccc(C(F)(F)F)c1 | inactive | –
